# Assay results from PubChem BioAssay.
# “And” between values parts separate entries of the source, which are not always exact repeats. Equal values may be shown once. Records with an inconclusive call do not appear. Where a structure was tested more than once in an assay, its records may differ in their call. The source made the active and inactive calls. Cut-off read from the data, not from the text of the source, unless noted: active = inhibition above about 80%; inactive = the rest.
# Key:
# [1] = EMT-state selective cytotoxicity in co-culture – imaging, PC-3E GFP, TEM4-18 mCherry, primary screen (AID 1345086;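 active = compounds killing one labelled cell type while sparing the other, by normalised counts and ratio limits, not self-fluorescent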;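 note: cells exposed to compound for 72 h before imaging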;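 for red/green cell ratio (normalised): normalised mesenchymal count divided by normalised epithelial count so high means epithelial killing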); details: PC-3E GFP / TEM4-18 mCherry co-culture, imaging cell counts, at 1 µM
# [2] = viability loss in pontine glioma line – cell-based, SU-DIPG-XVII, MIPE5.0, CellTiter-Glo, qHTS, dose response (AID 1347060; cut-off not given, nearly all actives have AC50 up to about 26 µM;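 note: cells exposed to compound for 48 hours before viability readout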); details: CellTiter-Glo ATP luminescence
# [3] = viability loss in pontine glioma line – cell-based, JHH-DIPG-1, MIPE4.0, CellTiter-Glo, qHTS, dose response (AID 1347062; cut-off not given, nearly all actives have AC50 up to about 27 µM;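 note: cells exposed to compound for two days before readout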); details: JHH-DIPG-1 viability, CellTiter-Glo ATP luminescence
# [4] = viability loss in pontine glioma line – cell-based, SU-DIPG-IV, MIPE4.0, CellTiter-Glo, qHTS, dose response (AID 1347063; cut-off not given, nearly all actives have AC50 up to about 30 µM;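 note: compound exposure lasted 48 hours before the viability readout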); details: CellTiter-Glo ATP luminescence
# [5] = viability loss in pontine glioma line – cell-based, SU-DIPG-XIII, MIPE5.0, CellTiter-Glo, qHTS, dose response (AID 1347064; cut-off not given, nearly all actives have AC50 up to about 23 µM;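 note: cells exposed to compound for 48 hours before the viability read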); details: CellTiter-Glo ATP luminescence
# [6] = viability loss in pontine glioma line – cell-based, SU-DIPG-XXV, MIPE5.0, CellTiter-Glo, qHTS, dose response (AID 1347065; cut-off not given, nearly all actives have AC50 up to about 26 µM;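 note: cells exposed to compound for 48 hours before ATP readout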); details: CellTiter-Glo ATP luminescence
# [7] = growth inhibition of DIPG cells – cell-based, MIPE4.0 library, CellTiter-Glo luminescence, qHTS (AID 1347066; cut-off not given, nearly all actives have AC50 up to about 30 µM;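 note: cells exposed to compound for 48 hours before readout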); details: SU-DIPG-VI viability, CellTiter-Glo ATP luminescence
# [8] = chitosan synthesis blockers in C. neoformans – flow cytometry, Cibacron Brilliant Red staining (AID 1347148; call rule not given here;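 note: compound exposure lasted three days at 37 degrees C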); details: Cryptococcus neoformans chitosan, stronger effect = lower value; at 10 µM unless noted
# [9] = target: Mitogen-activated protein kinase 7 (Homo sapiens) (UniProt Q13164); test: Gal4-ERK5 driven luciferase induction – cell-based, HTS, primary screen (AID 1508626;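 active = luciferase signal above three times the same-plate solvent-only control wells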;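 note: luciferase driven by Gal4-ERK5 fusion binding five Gal4 sites before minimal TATA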); details: HeLa Gal4-ERK5 transactivation, 18 h, at 5 µM, stronger effect = higher value
# Sequence of Mitogen-activated protein kinase 7 (Homo sapiens) (Q13164 whole entry, looked up, the tested form may be a part): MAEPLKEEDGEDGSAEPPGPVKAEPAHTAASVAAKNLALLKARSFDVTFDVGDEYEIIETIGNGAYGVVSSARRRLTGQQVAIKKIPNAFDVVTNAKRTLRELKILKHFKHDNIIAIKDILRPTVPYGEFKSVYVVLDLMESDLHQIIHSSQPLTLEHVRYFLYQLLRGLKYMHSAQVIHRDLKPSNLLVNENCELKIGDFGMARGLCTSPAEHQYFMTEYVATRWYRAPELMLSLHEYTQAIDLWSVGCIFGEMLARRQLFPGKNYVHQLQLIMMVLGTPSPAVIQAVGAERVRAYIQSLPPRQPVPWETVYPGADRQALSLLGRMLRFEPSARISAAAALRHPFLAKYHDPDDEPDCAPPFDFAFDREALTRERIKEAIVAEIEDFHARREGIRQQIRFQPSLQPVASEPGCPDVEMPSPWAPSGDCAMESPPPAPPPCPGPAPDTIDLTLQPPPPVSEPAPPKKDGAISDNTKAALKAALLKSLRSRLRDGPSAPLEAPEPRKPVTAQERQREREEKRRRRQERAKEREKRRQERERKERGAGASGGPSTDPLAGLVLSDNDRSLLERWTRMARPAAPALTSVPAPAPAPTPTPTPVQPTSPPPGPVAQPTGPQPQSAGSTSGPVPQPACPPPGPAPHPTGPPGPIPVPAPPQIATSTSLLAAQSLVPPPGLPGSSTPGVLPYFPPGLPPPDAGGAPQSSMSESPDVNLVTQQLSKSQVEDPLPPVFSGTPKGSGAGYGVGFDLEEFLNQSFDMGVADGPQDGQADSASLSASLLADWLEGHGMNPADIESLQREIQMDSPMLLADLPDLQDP
# [10] = growth inhibition, single agent or in combination, cell-based, chromothripsis tumors, cisplatin or BGB combos (AID 1671449); details: LFS_MB_P medulloblastoma cells;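 note: cells exposed for 96 hours; 0% = vehicle DMSO and 100% = killing by high DMSO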
# [11] = growth inhibition, single agent and combos, cell-based, chromothripsis tumors, cisplatin or BGB combos (AID 1671450); details: HDN33 neuroblastoma cells, stronger effect = higher value;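 note: cells exposed to compound for four days; 0% = vehicle DMSO and 100% = cell killing by high DMSO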
# [12] = growth inhibition, single agents and combos, ICB984, cell-based, cisplatin or BGB combos, synergistic combos for chromothripsis tumors (AID 1671451; call rule not given here;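 note: cells exposed for 96 hours before readout; 0% = vehicle DMSO and 100% = killing by high DMSO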); details: ICB984 medulloblastoma cells, drug combinations, stronger effect = higher value
# [13] = growth inhibition, single agents and combos, LFS_MB_1R, cell-based, cisplatin or BGB combos, synergistic combos for chromothripsis tumors (AID 1671452); details: LFS_MB_1R medulloblastoma cells, stronger effect = higher value;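 note: cells exposed for 96 hours before readout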
# [14] = growth inhibition, single agents and combos, HTB85, cell-based, BGB or cisplatin IC20 combos, synergistic combos for chromothripsis tumors (AID 1671453); details: HTB85 osteosarcoma cells, drug combinations, stronger effect = higher value;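 note: cells exposed for 96 hours before readout; 0% = vehicle DMSO and 100% = high DMSO killing control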
# [15] = growth inhibition, single agents and combos, CRL2098, cell-based, BGB or cisplatin IC20 combos, synergistic combos for chromothripsis tumors (AID 1671454); details: CRL2098 osteosarcoma cells, drug combinations, stronger effect = higher value;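 note: cells exposed for 96 h before readout; 0% = vehicle DMSO and 100% = killing by high DMSO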
# [16] = growth inhibition, single agents and combos, HD-MB03, cell-based, BGB or cisplatin IC20 combos, synergistic combos for chromothripsis tumors (AID 1671455; in the data active = inhibition above about 83%;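 note: 0% = vehicle DMSO and 100% = high DMSO as cytotoxic control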); details: HD-MB03 medulloblastoma cells, stronger effect = higher value
# [17] = growth inhibition, single agents and combos, UWB1.289, cell-based, BGB or cisplatin combos, synergistic combos for chromothripsis tumors (AID 1671456); details: UWB1.289 ovarian carcinoma cells, stronger effect = higher value;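 note: cells exposed to compound for four days; 0% = vehicle DMSO and 100% = killing by high DMSO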
# [18] = growth inhibition, single agents and combos, LFS_MB_2R, cell-based, cisplatin combos, synergistic combos for chromothripsis tumors (AID 1671457); details: LFS_MB_2R medulloblastoma cells, stronger effect = higher value;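 note: cells exposed to compound for four days before readout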
# [19] = growth inhibition, MDA-MB-436, cell-based, BGB or cisplatin combos, synergistic combos for chromothripsis tumors (AID 1671458; call rule not given here;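 note: cells exposed for 96 hours; 0% = vehicle DMSO and 100% = killing by high DMSO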); details: MDA-MB-436 breast carcinoma growth inhibition, drug combinations, stronger effect = higher value
# [20] = UWB1.289_BRCA1 ovarian cancer growth, cell-based, BGB or cisplatin combinations (AID 1671459); details: UWB1.289 BRCA1 ovarian carcinoma, drug combinations, stronger effect = higher value
# [21] = drug combination toxicity in non-malignant astrocytes – cell-based, BGB or cisplatin IC20 combos, cytotoxicity control for chromothriptic childhood tumor combination screen (AID 1671460); details: Human astrocytes, viability inhibition, drug combinations, at 0.5 µM, stronger effect = higher value;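 note: cells exposed to compounds for 96 hours before viability readout; 0% = vehicle and 100% = killing control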
# [22] = BT084 cell growth, single and combined drugs, ICGC_MB145, cisplatin and BGB IC40 combos (AID 1671461); details: BT084 medulloblastoma cells, drug combinations, stronger effect = higher value;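 note: cells exposed to drugs for 96 hours; 0% = vehicle DMSO and 100% = high DMSO full killing control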
# [23] = RCMB18 cell growth, single agent and combined, cisplatin and BGB IC40 combos (AID 1671462); details: RCMB18 medulloblastoma cells, stronger effect = higher value;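 note: cells exposed to compound for four days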
# [24] = CRL1545 cell growth, single agent and combined, cisplatin and BGB IC20 combos (AID 1671464); details: CRL1545 osteosarcoma cells, stronger effect = higher value;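 note: cells exposed to compound for 96 hours before readout; 0% = vehicle DMSO and 100% = high DMSO killing control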
# [25] = measured here: combination with BGB IC40, at 0.05 µM
# [26] = measured here: with BGB IC20 combination, at 0.5 µM
# [27] = measured here: with cisplatin IC20 combination, at 0.5 µM
# [28] = measured here: combination with cisplatin, at 0.5 µM
# [29] = measured here: combination with cisplatin, at 5 µM
smiles,measurement,setting,value
CC[C@@]1(O)C(=O)OCc2c1cc1n(c2=O)Cc2cc3cc(O)ccc3nc2-1,red/green cell ratio (normalised),"[1]; actives lie on both sides, counts scaled to control wells, 1 = unselective",0.94 (inactive)
same,normalised cell number,[1]; measured here: epithelial PC-3E GFP cell survival,0.31
same,normalised cell number,[1]; measured here: mesenchymal TEM4-18 mCherry cell survival,0.29
same,AC50,[2],16.6 nM (active)
same,AC50,[3],1870 nM (active)
same,AC50,[4],83.3 nM (active)
same,AC50,[5],66.1 nM (active)
same,AC50,[6],148 nM (active)
same,outcome,[7],inactive
same,fold fluorescence,[8],7.95 [at 137.2 µM] (inactive)
same,luciferase signal,[9],44 AU (inactive)
same,inhibition,"[10]; at 0.5 µM, stronger effect = higher value",25.9% (inactive) and 5.42% (inactive)
same,inhibition,"[10]; measured here: combination with BGB IC20, at 0.005 µM",4.22% and -3.99%
same,inhibition,"[10]; measured here: combination with BGB IC40, at 0.005 µM",-42.5% and -15.9%
same,inhibition,[10]; [25],-16% and -4.31%
same,inhibition,"[10]; measured here: combination with cisplatin, at 0.5 µM, stronger effect = higher value",62.8% and 48.1%
same,inhibition,"[10]; measured here: combination with cisplatin, at 5 µM, stronger effect = higher value",89.7% and 78.7%
same,inhibition,"[11]; BGB combo, at 5 µM",98.1% and 98.5%
same,inhibition,[11]; at 0.5 µM,78.7% (inactive) and 83.5% (active)
same,inhibition,"[11]; cisplatin combo, at 5 µM",96.5% and 98%
same,inhibition,[11]; [26],82.7% and 84.4%
same,inhibition,[11]; [27],71% and 81.1%
same,inhibition,"[11]; single agent, at 5 µM",96.6% and 97.8%
same,inhibition,"[12]; BGB IC20 combo, at 0.005 µM",23.2% and 34.7%
same,inhibition,"[12]; BGB IC40 combo, at 0.005 µM",40.1% and 53.7%
same,inhibition,"[12]; BGB IC40 combo, at 0.05 µM",93.9%
same,inhibition,[12]; at 0.5 µM,-30.2% (inactive) and -10.4% (inactive)
same,inhibition,"[12]; cisplatin combo, at 0.05 µM",93.6% and 93.9%
same,inhibition,"[12]; cisplatin combo, at 0.5 µM",-46.6% and -4.75%
same,inhibition,"[12]; cisplatin combo, at 5 µM",-24.4% and 16.7%
same,inhibition,"[12]; measured here: 5 uM single agent, at 5 µM",-21.1% and 2.06%
same,inhibition,[13]; at 0.5 µM,67.2% (inactive) and 79% (inactive)
same,inhibition,[13]; [25],-33.9% and 7.21%
same,inhibition,[13]; [28],83.2% and 73.4%
same,inhibition,[13]; [29],84.4% and 82.5%
same,inhibition,[14]; at 0.5 µM,99% (active) and 98.8% (active)
same,inhibition,"[14]; measured here: with BGB IC20, at 0.5 µM",97.9% and 98.3%
same,inhibition,"[14]; measured here: with BGB IC20, at 5 µM",98.2% and 98.3%
same,inhibition,"[14]; measured here: with cisplatin IC20, at 0.5 µM",99.3% and 98.9%
same,inhibition,"[14]; measured here: with cisplatin IC20, at 5 µM",99.6% and 99.7%
same,inhibition,"[14]; single agent, at 5 µM",99.5% and 99.7%
same,inhibition,[15]; at 0.5 µM,58.1% (inactive) and 64.8% (inactive)
same,inhibition,"[15]; measured here: combination with BGB at IC20, at 0.5 µM",81.9% and 74.5%
same,inhibition,"[15]; measured here: combination with cisplatin at IC20, at 0.5 µM",44.1% and 55.5%
same,inhibition,[16]; at 0.5 µM,99.4% (active) and 99.3% (active)
same,inhibition,"[16]; measured here: combo with BGB at IC20, at 0.5 µM",99.4%
same,inhibition,"[16]; measured here: combo with cisplatin at IC20, at 0.5 µM",99.4% and 99.2%
same,inhibition,[17]; at 0.5 µM,90.1% (active) and 89.5% (active)
same,inhibition,"[17]; measured here: inhibition with BGB combination, at 0.05 µM",17.9% and 40%
same,inhibition,"[17]; measured here: inhibition with cisplatin combination, at 0.05 µM",28.7% and 40.8%
same,inhibition,[18]; at 0.5 µM,21.3% (inactive) and 29.5% (inactive)
same,inhibition,[18]; [28],63.4% and 65.4%
same,inhibition,[18]; [29],76.4% and 77.8%
same,inhibition,[19]; at 0.5 µM,69.5% (inactive) and 70% (inactive)
same,inhibition,"[19]; measured here: BGB combination, at 0.5 µM",63.8% and 64.7%
same,inhibition,"[19]; measured here: BGB combination, at 5 µM",63.6% and 74.3%
same,inhibition,"[19]; measured here: cisplatin combination, at 0.5 µM",71.5% and 68.7%
same,inhibition,"[19]; measured here: cisplatin combination, at 5 µM",80.4% and 83.5%
same,inhibition,"[20]; BGB combination, concentration series, at 5 µM",96.9% and 98%
same,inhibition,[20]; at 0.5 µM,97.1% (active) and 97.8% (active)
same,inhibition,"[20]; cisplatin combination, concentration series, at 5 µM",99.8% and 104%
same,inhibition,[21],84.1% (active) and 83.3% (active)
same,inhibition,[21]; measured here: combo with BGB IC20,91.6% and 86.1%
same,inhibition,[21]; measured here: combo with cisplatin IC20,76% and 80.4%
same,inhibition,[22]; at 0.5 µM,13.5% (inactive) and 7.41% (inactive)
same,inhibition,"[22]; cisplatin combination, at 0.5 µM",46.9% and 55.3%
same,inhibition,"[22]; cisplatin combination, at 5 µM",28% and 7.98%
same,inhibition,"[22]; measured here: BGB IC40 combination 0.05 uM, at 0.05 µM",-21.8% and -8.97%
same,inhibition,"[22]; single agent, at 5 µM",42.3% and 44.7%
same,inhibition,[23]; at 0.5 µM,36.1% (inactive) and 38.1% (inactive)
same,inhibition,"[23]; cisplatin combo, at 5 µM",72.4% and 72.1%
same,inhibition,"[23]; measured here: BGB IC40 combination, at 0.05 µM",-15.2% and -13.6%
same,inhibition,[23]; [28],47.7% and 55.8%
same,inhibition,"[23]; single agent, at 5 µM",59.8% and 73%
same,inhibition,[24]; at 0.5 µM,81.7% (active) and 82.4% (active)
same,inhibition,[24]; [26],95.3% and 93.8%
same,inhibition,[24]; [27],74.8% and 76.7%
same,inhibition,"[24]; single agent, at 0.05 µM",4.98% and 48.5%
same,inhibition,"[24]; single agent, at 5 µM",99.8% and 99.9%
